The list is not random: actives were taken first. Their share in the collection is about 0.42%.
PGK inhibitor = blocks T. brucei phosphoglycerate kinase | P07378 | PGK/GAPDH coupled, Kinase-Glo luminescence, 60 min | Potency, µM (doses to about 57.5 µM), hits mostly inhibitors | 0.043% of 380,000 active | AID 602233; note: nearly all actives have a fitted effect of over 60% in size
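Luminescent ATP detection (Kinase-Glo Plus) follows a 60-minute room-temperature incubation, with wells lacking PGK as controls. Buffer: 100 mM TEA (pH 7.6), 5 mM MgCl2, 0.01% Tween-20. Coupling enzyme GAPDH (100 nM final) supplies unstable 1,3-BPG in-well.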
GLS inhibitor = inhibitors of human glutaminase (GLS); Potency, µM (series often up to 45.5 µM), usual class: inhibitors; O94925; GLS enzymatic activity, qHTS titration; 0.21% of 410,000 active
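hKGA in 45 mM KH2PO4 pH 8.2, 0.02% Tween-20 with pin-transferred compounds; 1 mM L-glutamine (stock) plus glutamate oxidase/HRP/Amplex Red coupling added. Fluorescence read initially and after 30 min at RT.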
B2AR arrestin = beta2AR (human) beta-arrestin recruitment activity; P07550; beta-arrestin recruitment to beta2AR, cell-based reporter; Potency, µM (top dose mostly 46.1 µM), hits mostly activators; 0.02% of 330,000 active; AID 492947; note: nearly all actives have a fitted effect of over 65% in size
Target sequence (P07550 whole entry, looked up): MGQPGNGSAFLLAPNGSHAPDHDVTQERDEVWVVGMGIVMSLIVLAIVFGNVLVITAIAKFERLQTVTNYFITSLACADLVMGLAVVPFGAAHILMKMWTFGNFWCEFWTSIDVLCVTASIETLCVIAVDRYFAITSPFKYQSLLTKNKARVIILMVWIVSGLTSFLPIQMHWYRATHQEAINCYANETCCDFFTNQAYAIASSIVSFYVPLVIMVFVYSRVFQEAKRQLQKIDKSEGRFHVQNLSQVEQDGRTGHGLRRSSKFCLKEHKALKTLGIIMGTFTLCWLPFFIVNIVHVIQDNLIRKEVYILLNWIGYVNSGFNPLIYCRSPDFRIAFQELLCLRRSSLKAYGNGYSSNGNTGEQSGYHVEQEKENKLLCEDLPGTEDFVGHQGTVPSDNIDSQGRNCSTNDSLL
Tb PFK inh = blocks T. brucei phosphofructokinase. T. brucei PFK, ADP-Glo luminescence. Potency, µM (titrated, usually from 57.5 µM), most hits filed as inhibitors. 0.17% of 330,000 active. AID 485367; note: nearly all actives have a fitted effect of over 60% in size
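PFK 1.25 nM, F6P 0.5 mM, ATP 0.1 mM, 0.1 M TEA pH 8.0, 5 mM MgCl2, 0.01% Tween20, 0.1% BSA; 45 min RT. ADP-Glo readout. qHTS titration up to 57 uM; curves fitted, compounds curve-classed.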
Pin1 inhibitor = blocks the human prolyl isomerase Pin1; Q13526; Pin1 FP peptide displacement, HiFluor488, 10 min; Potency, µM (series often up to 115 µM), hits mostly inhibitors; 0.009% of 390,000 active; active = well fitted inhibition curve with a large enough effect in the polarisation, with a control signal flat, not every such curve was filed as active; inconclusive = small, poorly fitted or top-dose-only effect, or effect the other way, or a change in a side signal; inactive = no such curve, though single readings can be large or run the other way; the % refers to the polarisation
Target sequence (Q13526 whole entry, looked up): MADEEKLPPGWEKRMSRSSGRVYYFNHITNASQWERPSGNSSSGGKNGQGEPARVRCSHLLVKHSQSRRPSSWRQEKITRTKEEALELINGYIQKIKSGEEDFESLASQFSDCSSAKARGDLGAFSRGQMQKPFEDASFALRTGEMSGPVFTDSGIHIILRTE
BCR signal inh = blocks chronic active B-cell receptor signaling; 0.05% of 340,000 active; Potency, µM (titrated, usually from 46.1 µM), hits mostly inhibitors; ABC-DLBCL IkBa-CBG/CBR reporter, luminescence ratio, 4 h; AID 493014; active = well fitted inhibition curve with a large enough effect in the signal ratio, with a control signal flat, not every such curve was filed as active; inconclusive = small, poorly fitted or top-dose-only effect, or effect the other way, or a change in a side signal; the % refers to the signal ratio
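Concentration-response series (up to 46 uM) were applied to TMD8 dual-reporter cells for 4 h at 37C with doxycycline. Green/red ratio, after filter-overlap correction, defined %Activity; red signal alone was normalised to basal cells and zero luminescence.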
Hits are given with their value; - = inactive; ? = inconclusive; . = no result shown; ! = a repeat was not active. Unless noted, calls come from the whole dose curve; as a rule, active = well fitted curve in the direction sought with a large enough effect; inconclusive = small, poorly fitted or top-dose-only effect, or another doubt; inactive = no such curve, though single readings can be large; an effect the other way counts as inactive or inconclusive.

SMILES	PGK inhibitor	GLS inhibitor	B2AR arrestin	Tb PFK inh	Pin1 inhibitor	BCR signal inh
COc1ccc2c(=O)n3nc(Nc4ccc5c(c4)CCC5)sc3nc2c1	.	.	.	.	-	.
CCCOc1ccccc1N1C(=O)CC(N(O)c2ccccc2)C1=O (stereo not given)	-	1.1µM	-	-	-	-
O=C(NCCCO)c1ccc2nc(-c3ccco3)c(-c3ccco3)nc2c1	-	-	-	-	?	?
CC1=C(C(=O)OC(C)C)C(c2ccc(Cl)cc2)n2c(sc(=Cc3ccc(OCC(=O)O)cc3)c2=O)=N1 (stereo not given)	.	7.1µM	.	.	.	.
CCc1ccc(NCc2cc3cc(OC)c(OC)cc3n(CC(=O)Nc3ccc(F)cc3)c2=O)cc1	-	?	.	.	-	.
CCOc1ccc(-c2nc3c(C#N)c[nH]n3c2NC2CCCCC2)cc1	-	13µM	.	.	-	.
CCN1CCN(c2nc(C)nc3c2sc(=S)n3C)CC1	-	-	-	19µM	-	-
CSC1=NC=C(C#N)C2=NC(c3ccc(Cl)cc3)NN12 (stereo not given)	.	13µM	.	.	.	.
CC1=NN(c2ccc(S(=O)(=O)O)cc2C)C(=O)C1	-	-	-	-	-	-
O=C(NNc1ccnc2cc(Cl)ccc12)C1CCCCC1	-	?	-	-	-	?
CC(=O)Nc1cccc(OC2=NS(=O)(=O)c3ccccc32)c1	.	.	.	.	-	.
COc1ccc(/C=N/NC(N)=S)cc1	-	-	-	-	-	?
COc1cc(/C=N/NC(=S)Nc2cccc(S(=O)(=O)N(C)C)c2)ccc1O	-	10µM	-	-	-	?
CC1=NN(Cc2ccccc2)C(=O)C1C(c1ccccc1)C(C#N)C#N (stereo not given)	-	-	-	-	-	?
COc1cc(CN2CCN(S(=O)(=O)c3ccc(NC(C)=O)cc3)CC2)cc(OC)c1O	-	13µM	-	-	-	?
COc1ccc(-c2cnc(N3CCC(C(N)=O)CC3)s2)cc1OC	.	.	.	.	-	.
CC1C(=O)N2CCCc3cc(NC(=O)c4ccccc4Br)cc1c32 (stereo not given)	-	-	-	-	-	23µM
COc1ccc(CN(Cc2ccccc2)C(=O)c2ccc(OC)cc2O)cc1	.	.	.	.	-	.
Clc1ccccc1N/N=C/c1ccc2c(c1)OCO2	-	25.1µM	-	-	-	-
CCN1C(=O)c2ccccc2C1Nc1cccc(OCCN2CCCCC2)c1 (stereo not given)	.	-	.	.	.	.
O=C(O)CCN1C(=O)/C(=C/c2ccc(-c3nc4ccccc4s3)o2)SC1=S	-	?	-	-	?	?
COc1ccc(C(=O)Nc2cc3c4c(c2)C(C)C(=O)N4CCC3)c(OC)c1 (stereo not given)	-	-	-	-	-	-
CCc1ccccc1NC(=O)CSc1nc2n[nH]c(C)c2c(=N)n1-c1ccc(OC)cc1	-	11µM	-	-	-	-
O=C(NCC(=O)N1CCN(c2ccccc2O)CC1)C1CCCCC1	-	5.62µM	-	-	-	-
COc1ccc([C@H](C)NC[C@H](O)c2ccc(O)c(NC=O)c2)cc1	-	-	18µM	-	-	-
SMILES	PGK inhibitor	GLS inhibitor	B2AR arrestin	Tb PFK inh	Pin1 inhibitor	BCR signal inh
COc1cc(F)c(S(=O)(=O)N2CCCN(S(=O)(=O)c3cccc(NC(C)=O)c3)CC2)c(F)c1	.	.	.	.	-	.
CCOc1ccc(N)c(SSc2cc(OCC)ccc2N)c1	-	-	-	-	-	?
CC(C)(C)OC(=O)n1c2ccsc2c2cnn(Cc3ccccc3F)c(=O)c21	.	.	.	.	-	.
CCc1ccc(NCc2cc3cc(OC)c(OC)cc3n(CC(=O)Nc3cc(C)ccc3C)c2=O)cc1	-	11µM	.	.	-	.
Cc1nc(-c2ccc([S+](=O)([O-])N3CCN([S+](=O)([O-])c4c(F)cccc4F)CC3)s2)cs1	.	.	.	.	-	.
O=C(N/N=C/c1c[nH]c2ccccc12)c1ccc(O)c(O)c1	-	11µM	-	-	-	?
Cc1ccc(C)c(NC(=S)c2ccc3ccccc3n2)c1	-	-	-	-	-	?
N[C@@H](Cc1cc(I)c(Oc2cc(I)c(O)c(I)c2)c(I)c1)C(=O)O	-	-	.	.	?	.
COc1cc(NC(C)=O)c2ncccc2c1NC(C)=O	-	-	-	-	-	?
COc1ccc(NS(=O)(=O)c2ccc3ccccc3c2)c2ncccc12	-	-	-	-	-	3.2µM
O=C1CCc2cc(S(=O)(=O)Nc3cccc(C(F)(F)F)c3)ccc2N1	.	.	.	.	-	.
COc1ccccc1NS(=O)(=O)c1cc(NC(=O)C(C)NC(N)=O)ccc1N1CCCC1 (stereo not given)	-	-	-	-	-	-
CC1CCCCN1c1ccc(N)cc1C(N)=O (stereo not given)	-	2µM	-	-	-	?
Cc1ccc(-c2cc(=O)c3ccccc3[nH]2)cc1	-	-	-	-	-	-
CCOC(=O)c1c(NC(=O)c2ccccc2Cl)sc2c1CCc1ccccc1-2	-	10µM	-	-	-	?
Cc1cccc(C)c1N(CCCc1cccnc1)C(=O)[C@@H](C)N	.	-	.	.	.	.
Cc1onc(-c2ccccc2)c1-c1nc2cc(Cl)ccc2c(=O)o1	-	-	-	-	-	13µM
CC1=NN(c2cccc(C(=O)O)c2)C(=O)/C1=C\C=C/c1ccccc1	-	15.8µM	-	-	?	?
Clc1cccc(Cl)c1CNc1ccc(N2CCCC2)cc1	-	7.1µM	-	-	-	?
Cc1cc2c(s1)c1cnn(Cc3c(F)cc(F)cc3F)c(=O)c1n2C	.	.	.	.	-	.
CC(=O)c1ccc2c(c1)C1C=CCC1C(C(=O)O)N2 (stereo not given)	14µM	2.5µM	-	8.5µM	.	-
O=C1CCCC2=C1Sc1ccccc1N2	-	13µM	-	-	?	?
COc1cccc(OCCn2ccnc2)c1	-	-	-	?	-	-
O=C(Cn1sc2ccccc2c1=O)Nc1ccccc1	-	7.1µM	.	.	.	.
COc1cc(/C=N/NC(=O)c2cccc(NC(=O)c3ccccc3)c2)ccc1O	-	-	-	-	-	?
SMILES	PGK inhibitor	GLS inhibitor	B2AR arrestin	Tb PFK inh	Pin1 inhibitor	BCR signal inh
CC(=O)c1ccc(NC(=O)c2ccc3nc(-c4ccco4)c(-c4ccco4)nc3c2)cc1	?	14µM	-	-	19µM	?
O=C(Nc1cc(S(=O)(=O)N2CCOCC2)ccc1N1CCCCC1)c1ccccc1	-	-	-	-	-	-
CSc1ccccc1NC(=O)c1noc2c1CCC2	?	-	-	16.9µM	?	?
O=C(CCOc1ccccc1)N1CCN(c2ccc(O)cc2)CC1	-	11µM	-	-	-	-
O=[S+]([O-])(c1c(F)cccc1F)N1CCN([S+](=O)([O-])c2cccc3nonc23)CC1	.	.	.	.	-	.
CCOC(=O)C1CCN(c2nc3ccccc3nc2C(C#N)C(=O)NCCc2ccccc2)CC1 (stereo not given)	.	.	-	9.5µM	.	?
CCc1n[nH]c(=S)n1/N=C/c1c(C)nn(-c2ccccc2)c1Cl	-	-	-	-	-	-
N#C/C(=N\Nc1ccccc1)C(N)=S	-	11µM	-	-	-	?

From PubChem
